Laboratory results as given in PubChem BioAssay AID893 (National Center for Advancing Translational Sciences (NCATS), 2007).
Among all 75,000 compounds or so, about 5,700 (7.6%) were called active. A call without a number means that no potency is given here. Inconclusive results (about 7%) are left out. This excerpt belongs to a sample that is enriched for actives. Unmarked numbers belong to inactive results. Calls follow the shape of the dose curve; as a rule, active = well fitted inhibition curve with a large enough effect; inconclusive = small, poorly fitted or top-dose-only effect; inactive = no such curve, though single readings can be large or run the other way.

molecular target: 3-hydroxyacyl-CoA dehydrogenase type-2 (Homo sapiens) (UniProt Q99714); assay: qHTS Assay for Inhibitors of HSD17B4, hydroxysteroid (17-beta) dehydrogenase 4; settings: recombinant HSD17B10, NADH fluorescence kinetic; series mostly up to 57.1 µM;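 also: the protocol describes HADH2 (HSD17B10) and not the HSD17B4 of the title; nearly all actives have a fitted effect of over 70% in size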
Outline: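 His-tagged E. coli-expressed HADH2 at 20 nM in 100 mM Tris-HCl pH 9.0 with 0.01 % Tween-20, preincubated 15 min with compound at room temperature. Reaction with 1 mM NAD+ and 90 uM beta-hydroxybutyryl coenzyme A; NADH fluorescence (360/450 nm) read kinetically over 4 min, last minus first point.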
Potency is read from the fitted curve at half-maximal effect.

| SMILES | Potency | activity change, negative = inhibition |
| --- | --- | --- |
| CC1(C)C=CC(=O)[C@]2(C)C1CC(=O)[C@]1(C)C2CC[C@@]2(C)C(c3ccoc3)OC(=O)C3OC321 (stereo partly specified) | inactive |  |
| COc1ccc(C(c2nnnn2C2CCCCC2)N2CCN(c3ccccc3F)CC2)cc1 (stereo unspecified) | inactive |  |
| O=c1cc(CO)oc(CN2CCC(Cc3ccccc3)CC2)c1O | inactive |  |
| Cc1ccc2c(c1)c1ncnc(N3CCc4ccccc4C3)c1n2C | 31.6 µM (active) |  |
| CCc1c(C)sc(NC(=O)OC)c1C(=O)N1CCOCC1 | inactive |  |
| COc1ccccc1CNc1ncnc2ccc(-c3ccc4c(c3)OCO4)cc12 | 31.6 µM (active) |  |
| Cc1cc(NC(=O)CSc2nnc(-c3ccc(Cl)s3)o2)no1 | 31.6 µM (active) |  |
| Cc1cccc2cc(CN(Cc3nnnn3Cc3ccccc3)C3CCCC3)c(=O)[nH]c12 | 31.6 µM (active) |  |
| CCCOC(=O)Cc1c(O)c2ccccc2[nH]c1=O | 31.6 µM (active) |  |
| COCCn1c(=O)c(-c2cccs2)nc2cnc(N3CCN(C)CC3)nc21 | 20 µM (active) |  |
| COc1cccc(N2CC(C(=O)Nc3c(C)cccc3C)CC2=O)c1 (stereo unspecified) | inactive |  |
| O=C(Nc1ccc2c(c1)OCCO2)C1CCCN(c2ncccn2)C1 (stereo unspecified) | inactive |  |
| COC(=O)CCNc1ccc2c(c1)OCCO2 | inactive |  |
| O=C1c2ccccc2C(=O)N1CCCSc1ccccc1 |  | -1.64% [at 11.4 µM] |
| Cc1cccc(OCc2nnc(SCc3nc4cc(C(F)(F)F)ccc4c(=O)[nH]3)o2)c1 | 31.6 µM (active) |  |
| O=S1(=O)CCN2C(=N1)SC1=C2CCN(Cc2ccccc2)C1 | inactive |  |
| CCCn1c(=NC(C)=O)c(C(=O)OCC)cc2c(=O)n3ccccc3nc21 | 20 µM (active) |  |
| CO/N=C\[C@@H](C)[C@H](OCc1ccccc1)C(C)C |  | -1.19% [at 11.4 µM] |
| COCc1nc2ccccc2n1Cc1ccccc1Br | inactive |  |
| O=C(c1c(Cl)nc2sccn12)N1CCCc2ccccc21 | inactive |  |
| Cc1nc2ccccc2c2oc(C(=O)NCC3CCCO3)cc12 (stereo unspecified) | 31.6 µM (active) |  |
| COc1cccc(NC(=O)C(C)Oc2ccccc2)c1 (stereo unspecified) | inactive |  |
| CCCOc1ccccc1C1CC(=O)Nc2cc3c(cc21)OCO3 (stereo unspecified) | inactive |  |

| SMILES | Potency | activity change, negative = inhibition |
| --- | --- | --- |
| Cc1cc(NC(=O)CN2CCC(O)(c3cccc(F)c3)CC2)no1 | inactive |  |
| CCCCc1c(O)nc2n(c1=O)CCS2 | inactive |  |
| Cc1cc(N2CCCC2)n2nc(C)c(-c3ccccc3)c2n1 | inactive |  |
| O=C(c1ccco1)N1CCC[C@@]2(CCN(c3ccccc3)C2)C1 | inactive |  |
| CC(Nc1nc(N2CCCC2)nc2ccccc12)c1ccccc1 (stereo unspecified) | 31.6 µM (active) |  |
| CN(C)CCSS(=O)(=O)O |  | 8.4% [at 11.4 µM] |
| CC(=O)Nc1cc(C(=O)O)ccc1S(=O)(=O)c1ccc(Cl)cc1 | inactive |  |
| CC(C)CO | inactive |  |
| COc1ncc2nc(-c3ccc(Cl)cc3)c(=O)n(C)c2n1 | 31.6 µM (active) |  |
| Cn1c(C(=O)NCCCN2CCCCC2)cc2sccc21 | inactive |  |
| O=C1CCc2cc(S(=O)(=O)N3CCC(C(=O)NCc4ccccc4Cl)CC3)ccc2N1 | inactive |  |
| COCc1cc(C)nc(Nc2cc(C)ccc2C)c1C#N | inactive |  |
| C/C=C1\C(=O)C[C@@H]2[C@@H]3CCC4=CC(=O)CC[C@@]4(C)[C@H]3CC[C@@]12C | inactive |  |
| CCOC(=O)c1sc(NC(=O)CSc2ncccn2)c(C#N)c1C | inactive |  |
| O=C(CNS(=O)(=O)c1ccc(Br)s1)NCc1ccc2c(c1)OCO2 | inactive |  |
| O=C(Oc1cccnc1)c1cc2ccccc2oc1=O | 25.1 µM (active) |  |
| O=C(O)CCCCC(=O)O | inactive |  |
| COCCNc1ncnc2ccc(-c3ccccc3CN(C)C)cc12 | inactive |  |
| Cc1cccn2c(=O)c3cc(C#N)c(=O)n(CCCN4CCOCC4)c3nc12 | 31.6 µM (active) |  |
| Oc1cc2c(cc1O)CN(C(=S)NCCc1ccc(Cl)cc1)CCC2 | 15.8 µM (active) |  |
| COc1ccccc1-c1nnc(SCC(=O)Nc2ccccc2)o1 | inactive |  |
| CC1CCCCC1NC(=O)CSc1nnc(N)s1 (stereo unspecified) | inactive |  |
| C=CCn1c(COc2cccc3cccnc23)nnc1SCC(=O)OC | 31.6 µM (active) |  |

| SMILES | Potency | activity change, negative = inhibition |
| --- | --- | --- |
| COc1ccc(C(=O)N2CCC3(CCCN(C(c4ccccc4)c4ccccc4)C3)CC2)cc1 | inactive |  |
| CCC[C@@H]1C[C@@]1(CCC)C(NS(=O)(=O)c1cccc2cccnc12)c1ccc(Cl)cc1 (stereo partly specified) | inactive |  |
| O=C(O)c1c(Br)c(Br)c(Br)c(Br)c1C1c2ccc(O)cc2Oc2cc(O)ccc21 | 0.794 µM (active) |  |
| COc1cc(-c2nnc(Cn3cc(C(F)(F)F)ccc3=O)o2)cc(OC)c1OC | inactive |  |
| Cc1cc(C)cc(OCc2nnc(SCC(=O)Nc3ccccc3)o2)c1 | inactive |  |
| CCC1=[N+]([O-])C(C)(/C(C)=N\O)N(O)C1(C)C (stereo unspecified) | inactive |  |
| Cc1ccc(F)cc1NC(=O)c1cccc(N(C)C)c1 | inactive |  |
| COc1cc(C(O)c2nc3ccccc3n2C)cc(OC)c1OC (stereo unspecified) | inactive |  |
| N#CC1=C(N)Oc2cc(O)ccc2C1C1CCCCC1 (stereo unspecified) | inactive |  |
| CCCc1[nH]nc2c1C(c1ccc(Br)s1)C(C#N)=C(N)O2 (stereo unspecified) | 20 µM (active) |  |
| COC(=O)N1CCC2(CCCN(Cc3ccccc3OC)C2)CC1 | inactive |  |
| O=C(CCN1C(=O)c2ccccc2C1=O)NCCN1CCOCC1 | inactive |  |
| Cc1c(C(=O)OCc2cc(=O)n3cc(Br)ccc3n2)oc2ccccc12 | inactive |  |
| CCCCCNC(=O)Cc1ccc(OC)cc1 | inactive |  |
| Cc1ccc(S(=O)(=O)NC(=O)NN2C[C@H]3CCC[C@@H]3C2)cc1 | inactive |  |
| CCC[C@@H]1C[C@@]1(CCC)[C@@H](NC(=O)c1ccccc1)c1ccc(C(=O)OC)cc1 | inactive |  |
| CCOC(=O)c1cnc2sccn2c1=O | 25.1 µM (active) |  |
| COc1ccc(CCNC(=O)C2CCN(c3nn4c(=O)cc(C)nc4s3)CC2)cc1OC | inactive |  |
| Cc1nnc(SCC(N)=O)n1CC1CCCO1 (stereo unspecified) | inactive |  |
| O=C(COC(=O)c1ccc(Oc2ccccc2)cc1)Nc1nnc(-c2ccccc2)o1 | inactive |  |
| O=C(NCCN1C(=O)C2C3C=CC(C3)C2C1=O)Nc1ccccn1 (stereo unspecified) | inactive |  |
| CCOC(=O)c1ccc2[nH]c(C)c(CN3CCN(C)CC3)c(=O)c2c1 | inactive |  |
| CCOc1cccc(=O)c2c(C)n(CC3CCCO3)c(C)c12 (stereo unspecified) | inactive |  |

| SMILES | Potency | activity change, negative = inhibition |
| --- | --- | --- |
| COCC(C)N=CC1=C(O)CC(C)(C)CC1=O (stereo unspecified) | inactive |  |
| COc1ccc(CC(=O)c2ccc(O)cc2O)cc1OC | inactive |  |
| COCCCN(C(=O)Cn1ncc2c(=O)oc3ccc(C)cc3c21)C(C)c1ccncc1 (stereo unspecified) | inactive |  |
| Cc1ccc(C)c(NS(=O)(=O)c2cc(Br)cnc2N)c1 | inactive |  |
| CCOC(=O)CSc1nc2c(c(=O)n(C)c(=O)n2C)n1Cc1ccccc1F | inactive |  |
| O=C(NCc1ccco1)c1nc(-c2ccccc2)n(-c2ccccc2)n1 | inactive |  |
| CCOC(=O)c1[nH]c2ccc(OC)cc2c1NC(=O)N1CCOCC1 | 25.1 µM (active) |  |
| Cn1cc(-c2nc3cnc(N4CCNCC4)nc3n(CCC#N)c2=O)c2ccccc21 | inactive |  |
| Nc1c(C(=O)NCc2ccccc2)nnn1Cc1cccc(Cl)c1 | inactive |  |
| COc1ccc(NC(=O)Nc2cccc3cccnc23)cc1 | inactive |  |
| CO[C@H]1COC(=O)[C@H](Cc2ccccc2)NC(=O)C/C=C\[C@@H](C)[C@H](OC)COC(=O)C/C=C\[C@@H]1C |  | -5.43% [at 11.4 µM] |
| Cc1nc(-c2ccc(NC(=O)c3cccs3)cc2)cs1 | 25.1 µM (active) |  |
| COc1c(F)c(F)c(-c2csc(N)n2)c(F)c1F | inactive |  |
| O=C(NCc1ccco1)C1CCCN(S(=O)(=O)c2cccc3nonc23)C1 (stereo unspecified) | inactive |  |
| CC(C(=O)N1CCOCC1)N1c2cccc3cccc(c23)S1(=O)=O (stereo unspecified) | 31.6 µM (active) |  |
| CCOc1ccc(C(=O)N(Cc2ccc(N(C)C)cc2)C2CCS(=O)(=O)C2)cc1 (stereo unspecified) | inactive |  |
| CC(=O)OCC(=O)[C@@]1(O)CCC2C3CCC4=CC(=O)CC[C@@]4(C)[C@]3(F)C(O)C[C@]21C (stereo partly specified) | inactive |  |
| C=CCSc1nnc(Cn2c(=O)sc3ccccc32)n1C | inactive |  |
| COc1ccccc1CNc1ncnc2ccc(-c3c(C)noc3C)cc12 | inactive |  |
| CCOC(=O)N1CCN(C(=O)c2n[nH]c(=O)c3ccccc23)CC1 | inactive |  |
| CCCCOC(=O)c1ccc(N2C(=O)CC(N3CCN(C/C=C/c4ccccc4)CC3)C2=O)cc1 (stereo unspecified) | inactive |  |
| O=C(c1csnn1)N1CCC2(CCN(Cc3nccs3)CC2)CC1 | inactive |  |
| Nc1nonc1-c1nc2ccccc2n1CCC(=O)O | inactive |  |

| SMILES | Potency | activity change, negative = inhibition |
| --- | --- | --- |
| CCOc1ccc(NC(=O)Nc2cc(C)ccc2OC)cc1 | inactive |  |
| CC1(C)CC(=O)C=C(NCCCN2CCCC2=O)C1 | inactive |  |
| Fc1ccc2nc(Nc3nc4c(s3)CCCC4)sc2c1 | 25.1 µM (active) |  |
| c1ccc(CCc2nc(-c3ccncc3)no2)cc1 | inactive |  |
| CN(C)c1cc2c(Nc3ccc4c(cnn4Cc4ccccc4)c3)ncnc2cn1 | inactive |  |
| CCC1CCCCN1CCNS(=O)(=O)c1ccc2c(c1)CCN2C(C)=O (stereo unspecified) | inactive |  |
| COCCNc1nc(-n2nc(C)cc2C)nc2sc3c(c12)CCCC3 | 25.1 µM (active) |  |
| COCCN(CC(=O)Nc1ccccc1C)S(=O)(=O)c1ccc(S(=O)(=O)N2CCCC2)cc1 | inactive |  |
| OCCN1CCN(CC/C=C2\c3ccccc3Sc3ccc(C(F)(F)F)cc32)CC1 | inactive |  |
| c1ccc2c(Nc3ccncc3)nc(-c3ccoc3)nc2c1 | 20 µM (active) |  |
| CCCCC/C=C/C=C/C=O | inactive |  |
| Cc1cc(NC(=O)CSCc2nc(-c3cccc(Cl)c3)oc2C)no1 | inactive |  |
| CC(=O)Nc1ccc(S(=O)(=O)NCCc2ccccc2)cc1 | inactive |  |
| Cc1nc(C)c(C(=O)Nc2cccc(C)c2C)o1 | inactive |  |
| CCOC(=O)c1cc(-c2nnc(-c3cc(OC)c(OC)c(OC)c3)o2)c(C)nc1C | 31.6 µM (active) |  |
| C=C(C)Cn1c(N2CCN(CC)CC2)nc2c1c(=O)[nH]c(=O)n2C | inactive |  |
| O=C(CSc1nnc(-c2ccco2)n1-c1ccccc1)NCCc1ccccc1 | inactive |  |
| COc1ccc(Oc2ncc3nc(-c4ccc(F)cc4)c(=O)n(C)c3n2)cc1 | 31.6 µM (active) |  |
| CCOC(=O)N1CCN(Cc2oc(CO)cc(=O)c2O)CC1 | inactive |  |
